Out of some 340,000 compounds screened, about 730 (0.21%) were called active. The full list was thinned out, with actives kept by preference. Unmarked numbers belong to inactive results.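 The calls were made as follows: active = inhibition above the mean over all tested compounds plus 3 SD (cut at about 21% in these data); inactive = the rest.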
Molecular target: Toll-like receptor 9 (Homo sapiens) + Myeloid differentiation primary response protein MyD88 (Homo sapiens) (UniProt Q9NR96+Q99836)
Experiment: inhibitors of TLR9-MyD88 association in cells, primary screen, cell-based, CHO, BLA complementation, fluorescence (AID 504734);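 also: 0% = DMSO only wells and 100% = clavulanate BLA inhibitor control wells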
Settings: CHO BLA complementation TLR9-MyD88, CCF4 FRET ratio; at 4.98 µM; stronger effect = higher value

Toll-like receptor 9 (Homo sapiens) + Myeloid differentiation primary response protein MyD88 (Homo sapiens), sequence (Q99836 whole entry, looked up): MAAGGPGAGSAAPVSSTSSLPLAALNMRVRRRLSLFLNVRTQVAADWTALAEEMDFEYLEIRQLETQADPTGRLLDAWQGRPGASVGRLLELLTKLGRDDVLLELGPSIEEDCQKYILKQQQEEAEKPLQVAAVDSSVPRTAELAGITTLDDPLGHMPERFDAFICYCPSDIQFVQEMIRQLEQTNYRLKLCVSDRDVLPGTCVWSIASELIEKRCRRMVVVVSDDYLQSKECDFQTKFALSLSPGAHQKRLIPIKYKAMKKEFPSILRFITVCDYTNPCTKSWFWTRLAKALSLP
Toll-like receptor 9 (Homo sapiens) + Myeloid differentiation primary response protein MyD88 (Homo sapiens), sequence (Q9NR96 whole entry, looked up): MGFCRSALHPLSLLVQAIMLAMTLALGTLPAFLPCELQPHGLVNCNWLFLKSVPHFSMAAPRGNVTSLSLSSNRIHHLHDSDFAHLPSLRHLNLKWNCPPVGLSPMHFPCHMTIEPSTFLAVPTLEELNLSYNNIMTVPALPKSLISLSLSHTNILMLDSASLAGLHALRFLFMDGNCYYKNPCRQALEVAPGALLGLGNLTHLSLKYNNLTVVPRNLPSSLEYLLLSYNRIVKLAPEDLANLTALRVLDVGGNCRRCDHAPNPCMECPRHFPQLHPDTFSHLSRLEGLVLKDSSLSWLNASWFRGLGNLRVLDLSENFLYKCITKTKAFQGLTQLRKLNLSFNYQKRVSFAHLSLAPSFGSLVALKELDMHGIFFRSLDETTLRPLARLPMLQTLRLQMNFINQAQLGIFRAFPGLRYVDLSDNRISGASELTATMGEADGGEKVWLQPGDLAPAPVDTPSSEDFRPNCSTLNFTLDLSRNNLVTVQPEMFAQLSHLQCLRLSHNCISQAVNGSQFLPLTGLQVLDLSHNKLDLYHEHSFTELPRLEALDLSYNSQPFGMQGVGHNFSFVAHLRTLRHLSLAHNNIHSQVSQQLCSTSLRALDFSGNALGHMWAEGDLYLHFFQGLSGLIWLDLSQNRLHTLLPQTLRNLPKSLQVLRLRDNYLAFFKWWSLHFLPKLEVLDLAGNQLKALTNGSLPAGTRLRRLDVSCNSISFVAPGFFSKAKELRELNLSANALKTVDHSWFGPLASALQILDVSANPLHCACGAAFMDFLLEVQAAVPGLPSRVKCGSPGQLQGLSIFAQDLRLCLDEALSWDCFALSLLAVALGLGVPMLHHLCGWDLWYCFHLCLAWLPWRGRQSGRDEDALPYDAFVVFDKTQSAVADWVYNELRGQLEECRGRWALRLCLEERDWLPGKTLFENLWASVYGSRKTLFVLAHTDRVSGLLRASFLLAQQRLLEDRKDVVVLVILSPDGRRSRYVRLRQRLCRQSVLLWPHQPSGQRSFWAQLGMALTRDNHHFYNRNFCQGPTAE

| SMILES | inhibition |
| --- | --- |
| CCN(CC)C(=O)C(C)N1c2cccc3cccc(c23)S1(=O)=O (stereo unspecified) | 4.23% |
| O=C1C(Cl)=C(Oc2ccccc2)C(=O)c2ccccc21 | 56.9% (active) |
| O=C(CNC(=O)c1ccc(-c2ccccc2)cc1)OCc1ccc(Cl)cc1 | -3.72% |
| COc1cc2[nH]c(O)c(C=O)c2cc1OC | -8.58% |
| COc1cc(C=NC2CCCCC2)ccc1O | -10.8% |
| Nc1c(C(=O)c2cccs2)sc2nsc(SCCN3CCCCC3)c12 | 31.4% (active) |
| Cc1ccc(C(=O)NC(C)C(c2cccs2)N2CCOCC2)cc1C (stereo unspecified) | -1.7% |
| O=C(CNC(=O)OCc1ccccc1)Oc1cc2oc(=O)cc(-c3ccccc3)c2cc1Cl | 27.3% (active) |
| CC(=O)Nc1ccc(SCC(=O)NC(=O)c2ccc(Cl)cc2)cc1 | -11.6% |
| Cc1cc(Nc2ccc(C)c(C)c2)n2ncnc2n1 | -6.42% |
| CSc1ncccc1C(=O)N1CCCC(Nc2ccc(F)c(F)c2)C1 (stereo unspecified) | -7.83% |
| C#Cc1cc(N2CCN(C(=O)c3ccoc3)CC2)n2nc(-c3cccc(Cl)c3)cc2n1 | 5.91% |
| COc1ccc(-c2nn(-c3ccccc3)cc2/C=N/Nc2ccccn2)cc1OC | 27.6% (active) |
| C=CCN1CCN(c2ccncc2S(=O)(=O)N2CCN(C)CC2)CC1 | 9.55% |
| O=C(COC(=O)c1c2c(nc3ccccc13)CCCC2)c1ccc(Br)s1 | -5.16% |
| Cc1ccc(S(=O)(=O)N2C[C@]3(O)C[C@@H]4C(=O)N(c5ccccc5)C(=O)[C@@H]4C[C@]3(OC(=O)NC3CC3)C2)cc1 | -0.67% |
| Cc1cc2oc(=O)cc(CN3CCN(Cc4ccccc4)CC3)c2cc1C | -18.4% |
| O=[N+]([O-])c1cccc(/C=N/Nc2ncc(Br)cn2)c1 | -10.4% |

| SMILES | inhibition |
| --- | --- |
| O=S(=O)(c1cccc(C(F)(F)F)c1)N1c2ccccc2-n2cccc2C1c1cccnc1 (stereo unspecified) | 2.97% |
| C[C@H](CO)N1C[C@H](C)[C@@H](CN(C)C(=O)C2CCCCC2)OCc2cnnn2CCCC1=O | 1.13% |
| C[C@H](CO)N1C[C@H](C)[C@H](CN(C)C(=O)c2ccncc2)OCc2ccccc2-c2c(n(C)c3ccccc23)C1=O | 7.41% |
| CCCCCCn1c(=O)n2n(c1=O)C[C@]1(OC(=O)NCc3ccc(OC)c(OC)c3)CN(S(=O)(=O)c3ccc(C)cc3)C[C@]1(O)C2 | -2.87% |
| C[C@@H]1CN([C@@H](C)CO)C(=O)c2cc(Br)cnc2O[C@@H]1CN(C)C(=O)C1CCCCC1 | 4.79% |
| COc1cc(C(=O)OCCCN2CCOCC2)cc(OC)c1OC | 1.8% |
| CNC(=S)NNC(=O)c1sccc1OCc1ccccc1 | -6.12% |
| O=C(c1c(Cl)nc2sccn12)N1CCCc2ccccc21 | -2.96% |
| Cc1ccc(S(=O)(=O)N2CCOCC2)cc1NC(=O)c1ccncc1 | -10.3% |
| O=c1[nH]c2ccccc2n1C1CCN(CCOc2ccccc2)CC1 | -9.37% |
| CCOC(=O)C=Cc1ccc(C(=O)OCC)[nH]1 | 5.14% |
| CCN(CC)C(=O)C1=C(C)N(Cc2ccc(OC)cc2)C(=O)C(CC(=O)NCCCCc2ccccc2)C1 (stereo unspecified) | -3.92% |
| CN(Cc1ccccc1)C(=O)c1cccc(C(=O)N(C)Cc2ccccc2)c1 | -10.2% |
| Cc1nc2ccccn2c(=O)c1NC(=O)c1ccc(Br)o1 | -8.57% |
| COc1ccc(C2CC(c3cccs3)=NN2c2nc(C)c(C(C)=O)s2)cc1OC (stereo unspecified) | -3.47% |
| COc1ccc(CN2C(=O)C(CC(=O)NCCN3CCOCC3)CC(C(=O)N(C(C)C)C(C)C)=C2C)cc1 (stereo unspecified) | -13.7% |
| O=[N+]([O-])c1ccc(C(S(=O)(=O)Cc2ccccc2)S(=O)(=O)Cc2ccccc2)cc1 | 2.65% |
| COc1cc(C(=O)N2C(=O)c3cccc(N)c3C2=O)cc(OC)c1OC | 20.9% (active) |
